Source: PubChem BioAssay (EPA / NIEHS)
Calls of active or inactive are those of the source. The calls were made as follows: active = hit-call score of the fitted dose curve at least 0.9, where 1 is the maximum; inactive = score below 0.9.

Experiments:
Settings in all cases: mRNA level, 48 h; actives raise or lower the signal
[1] = read-out: Glutamate-cysteine ligase catalytic (GCLC), GCLC (gene 2729); assay: LTEA_HepaRG_GCLC: Life Technologies and Expression Analysis (LTEA) Assay for Glutamate-cysteine ligase catalytic (GCLC) using HepaRG (AID 2283498)
In short: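 Differentiated HepaRG cells exposed 48 h in serum-free induction medium, eight-point half-log series topping at 100 uM in 0.5% DMSO, duplicates. GCLC mRNA by qRT-PCR normalized to ACTB, GAPDH and POLR2A, fitted bidirectionally versus DMSO.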

[2] = read-out: growth arrest and DNA damage 45 (GADD45G), GADD45G (gene 10912); assay: LTEA_HepaRG_GADD45G: Life Technologies and Expression Analysis (LTEA) Assay for growth arrest and DNA damage 45 (GADD45G) using HepaRG (AID 2283499)
In short: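 Gain or loss of GADD45G mRNA, quantified by TaqMan qRT-PCR against three housekeeping genes, is fitted in both directions relative to 0.5% DMSO. Human HepaRG cultures receive test chemical for 48 h at up to 100 uM.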

[3] = read-out: Glutamate-cysteine ligase regulatory (GCLM), GCLM (gene 2730); assay: LTEA_HepaRG_GCLM: Life Technologies and Expression Analysis (LTEA) Assay for Glutamate-cysteine ligase regulatory (GCLM) using HepaRG (AID 2283500)
In short: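 Differentiated HepaRG cells exposed 48 h in serum-free induction medium to eight half-log concentrations up to 100 uM (0.5% DMSO). GCLM mRNA by TaqMan qRT-PCR, normalized to ACTB, GAPDH and POLR2A; bidirectional fit versus DMSO.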

[4] = read-out: Glutathione S-transferase M3 (GSTM3), GSTM3 (gene 2947); assay: LTEA_HepaRG_GSTM3: Life Technologies and Expression Analysis (LTEA) Assay for Glutathione S-transferase M3 (GSTM3) using HepaRG (AID 2283501)
In short: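 HepaRG, plated 48 h, then serum-free induction medium; test chemical 48 h, duplicate; 100 uM top, half-log x8, 0.5% DMSO. Read-out: GSTM3 mRNA (TaqMan qRT-PCR, Fluidigm array). Bidirectional fit vs DMSO.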

[5] = read-out: Heat shock 70 kDa protein 1 (HSPA1A), gene 3303; assay: LTEA_HepaRG_HSPA1A: Life Technologies and Expression Analysis (LTEA) Assay for Heat shock 70 kDa protein 1 (HSPA1A) using HepaRG (AID 2283502)
In short: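 Human HepaRG cells in serum-free induction medium were exposed in duplicate for 48 h to 8 half-log concentrations, highest 100 uM, in 0.5% DMSO. HSPA1A mRNA read by TaqMan qRT-PCR, normalized to ACTB, GAPDH, POLR2A, fitted bidirectionally against DMSO.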

[6] = read-out: Hypoxia-inducible factor 1-alpha (Homo sapiens) (UniProt Q16665); assay: LTEA_HepaRG_HIF1A: Life Technologies and Expression Analysis (LTEA) Assay for Hypoxia-inducible factor 1 (HIF1A) Trancription factor using HepaRG (AID 2283503)
In short: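 Differentiated HepaRG cells in serum-free induction medium exposed 48 h, in duplicate, to 8-point half-log series from 100 uM in 0.5% DMSO. HIF1A mRNA measured by TaqMan qRT-PCR, normalized to ACTB/GAPDH/POLR2A, fitted bidirectionally versus DMSO.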

[7] = read-out: 3-Hydroxy-3-Methylglutaryl-CoA Synthase 2 (HMGCS2), HMGCS2 (gene 3158); assay: LTEA_HepaRG_HMGCS2: Life Technologies and Expression Analysis (LTEA) Assay for 3-Hydroxy-3-Methylglutaryl-CoA Synthase 2 (HMGCS2) using HepaRG (AID 2283504)
In short: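 HepaRG, plated 48 h then switched to serum-free induction media; cmpd 8-pt, max 100 uM, 1/2-log, 0.5% DMSO, n=2, 48 h. HMGCS2 mRNA by Fluidigm TaqMan qRT-PCR, ACTB/GAPDH/POLR2A norm; bidirectional fit vs DMSO.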

HGF (gene 3082) = assay: LTEA_HepaRG_HGF: Life Technologies and Expression Analysis (LTEA) Assay for Hepatocyte Growth Facto (HGF) using HepaRG (AID 2283505)
In short: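 Read-out is HGF transcript level by qRT-PCR, normalized to three housekeeping genes, fitted bidirectionally against 0.5% DMSO vehicle. Human HepaRG cells received test chemicals for 48 h at up to 100 uM.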

[8] = read-out: Insulin Like Growth Factor 1 (IGF1), IGF1 (gene 3479); assay: LTEA_HepaRG_IGF1: Life Technologies and Expression Analysis (LTEA) Assay for Insulin Like Growth Factor 1 (IGF1) using HepaRG (AID 2283506)
In short: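 Differentiated HepaRG cells in serum-free induction medium, exposed 48 h in duplicate to 8 half-log concentrations up to 100 uM in 0.5% DMSO. IGF1 mRNA by Fluidigm qRT-PCR, normalised to ACTB, GAPDH and POLR2A.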

[9] = read-out: Intercellular Adhesion Molecule 1 (ICAM1), ICAM1 (gene 3383); assay: LTEA_HepaRG_ICAM1: Life Technologies and Expression Analysis (LTEA) Assay for Intercellular Adhesion Molecule 1 (ICAM1) using HepaRG (AID 2283507)
In short: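 Readout is qRT-PCR mRNA level, normalized to three housekeeping genes and fitted bidirectionally against 0.5% DMSO vehicle. Human HepaRG cultures received compound for 48 h, top concentration 100 uM with half-log dilutions.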

[10] = read-out: Insulin-like growth factor-binding protein 1 (IGFBP1), IGFBP1 (gene 3484); assay: LTEA_HepaRG_IGFBP1: Life Technologies and Expression Analysis (LTEA) Assay for Insulin-like growth factor-binding protein 1 (IGFBP1) using HepaRG (AID 2283508)
In short: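 Thawed HepaRG cells are plated for 48 h, switched to serum-free induction medium, then dosed in duplicate for another 48 h (100 uM top, half-log steps). Lysates in RLT go to qRT-PCR, and gain or loss of signal is fitted relative to vehicle.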

[11] = read-out: Interleukin 6 (IL6), IL6 (gene 3569); assay: LTEA_HepaRG_IL6: Life Technologies and Expression Analysis (LTEA) Assay for Interleukin 6 (IL6) using HepaRG (AID 2283509)
In short: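 HepaRG cells exposed in duplicate for 48 h to eight half-log concentrations, top 100 uM, in 0.5% DMSO serum-free induction medium. mRNA measured by qRT-PCR, normalized to ACTB, GAPDH and POLR2A. Bidirectional fit versus DMSO.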

[12] = read-out: Interleukin 6 Receptor (IL6R), IL6R (gene 3570); assay: LTEA_HepaRG_IL6R: Life Technologies and Expression Analysis (LTEA) Assay for Interleukin 6 Receptor (IL6R) using HepaRG (AID 2283510)
In short: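 Differentiated HepaRG cells, plated 48 h, then exposed in duplicate for 48 h in serum-free induction medium to 8 half-log concentrations (top 100 uM, 0.5% DMSO). IL6R mRNA measured by TaqMan qRT-PCR, normalized to ACTB/GAPDH/POLR2A; bidirectional fit vs DMSO.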

[13] = read-out: Potassium channel subfamily K member 1 (KCNK1), KCNK1 (gene 3775); assay: LTEA_HepaRG_KCNK1: Life Technologies and Expression Analysis (LTEA) Assay for Potassium channel subfamily K member 1 (KCNK1) using HepaRG (AID 2283511)
In short: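 Differentiated HepaRG cells, 48 h exposure in serum-free induction medium with 0.5% DMSO; 8 concentrations, half-log from 100 uM, duplicate. KCNK1 mRNA by qRT-PCR, normalized to ACTB, GAPDH, POLR2A; bidirectional fit vs DMSO.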

[14] = read-out: Keratin 19 (KRT19), KRT19 (gene 3880); assay: LTEA_HepaRG_KRT19: Life Technologies and Expression Analysis (LTEA) Assay for Keratin 19 (KRT19) using HepaRG (AID 2283512)
In short: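 KRT19 transcript levels, measured by Fluidigm qRT-PCR against three housekeeping genes, are fitted for gain or loss of signal relative to DMSO. Human HepaRG cells receive test chemicals (top 100 uM, half-log steps, 0.5% DMSO) for 48 hours.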

[15] = read-out: JUN Transcription Factor, JUN (gene 3725); assay: LTEA_HepaRG_JUN: Life Technologies and Expression Analysis (LTEA) Assay for JUN Transcription Factor using HepaRG (AID 2283513)
In short: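 HepaRG cells, 48 h post-plating, exposed 48 h in serum-free induction medium to 8-point half-log series (top 100 uM, 0.5% DMSO), duplicate; mRNA by qRT-PCR (TaqMan, Fluidigm), normalized to ACTB/GAPDH/POLR2A; bidirectional fit vs DMSO.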

[16] = read-out: Lipase C (LIPC), LIPC (gene 3990); assay: LTEA_HepaRG_LIPC: Life Technologies and Expression Analysis (LTEA) Assay for Lipase C (LIPC) using HepaRG (AID 2283514)
In short: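 HepaRG cells, 48 h after plating, treated in duplicate for 48 h in serum-free induction medium over 8 half-log concentrations from 100 uM, 0.5% DMSO. LIPC mRNA by TaqMan qRT-PCR normalized to ACTB/GAPDH/POLR2A; bidirectional fit versus DMSO.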

[17] = read-out: Lipoprotein lipase (LPL), LPL (gene 4023); assay: LTEA_HepaRG_LPL: Life Technologies and Expression Analysis (LTEA) Assay for Lipoprotein lipase (LPL) using HepaRG (AID 2283515)
In short: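 Differentiated HepaRG cells, plated 48 h, then exposed 48 h in serum-free induction medium to 8 concentrations (top 100 uM, half-log steps) in 0.5% DMSO, duplicate. LPL mRNA measured by qRT-PCR, normalized to ACTB, GAPDH and POLR2A.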

[18] = read-out: MicroRNA 122 (MIR122), gene 406906; assay: LTEA_HepaRG_MIR122: Life Technologies and Expression Analysis (LTEA) Assay for MicroRNA 122 (MIR122) using HepaRG (AID 2283516); also: the transcript read is the microRNA miR-122
In short: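 Differentiated human HepaRG cells in serum-free induction medium exposed 48 h to 8 half-log concentrations from 100 uM in 0.5% DMSO, duplicate. MIR122 quantified by Fluidigm TaqMan qRT-PCR, normalised to ACTB, GAPDH, POLR2A; fold change fitted bidirectionally versus DMSO.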

[19] = read-out: matrix metalloproteinase-10 (MMP10), MMP10 (gene 4319); assay: LTEA_HepaRG_MMP10: Life Technologies and Expression Analysis (LTEA) Assay for matrix metalloproteinase-10 (MMP10) using HepaRG (AID 2283517)
In short: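 Differentiated HepaRG cells in serum-free induction medium exposed 48 h in duplicate to 8-point half-log series up to 100 uM in 0.5% DMSO. mRNA quantified by qRT-PCR, normalised to ACTB, GAPDH, POLR2A; bidirectional fit versus DMSO.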

Measured: outcome

Hypoxia-inducible factor 1-alpha (Homo sapiens), sequence (Q16665 whole entry, looked up): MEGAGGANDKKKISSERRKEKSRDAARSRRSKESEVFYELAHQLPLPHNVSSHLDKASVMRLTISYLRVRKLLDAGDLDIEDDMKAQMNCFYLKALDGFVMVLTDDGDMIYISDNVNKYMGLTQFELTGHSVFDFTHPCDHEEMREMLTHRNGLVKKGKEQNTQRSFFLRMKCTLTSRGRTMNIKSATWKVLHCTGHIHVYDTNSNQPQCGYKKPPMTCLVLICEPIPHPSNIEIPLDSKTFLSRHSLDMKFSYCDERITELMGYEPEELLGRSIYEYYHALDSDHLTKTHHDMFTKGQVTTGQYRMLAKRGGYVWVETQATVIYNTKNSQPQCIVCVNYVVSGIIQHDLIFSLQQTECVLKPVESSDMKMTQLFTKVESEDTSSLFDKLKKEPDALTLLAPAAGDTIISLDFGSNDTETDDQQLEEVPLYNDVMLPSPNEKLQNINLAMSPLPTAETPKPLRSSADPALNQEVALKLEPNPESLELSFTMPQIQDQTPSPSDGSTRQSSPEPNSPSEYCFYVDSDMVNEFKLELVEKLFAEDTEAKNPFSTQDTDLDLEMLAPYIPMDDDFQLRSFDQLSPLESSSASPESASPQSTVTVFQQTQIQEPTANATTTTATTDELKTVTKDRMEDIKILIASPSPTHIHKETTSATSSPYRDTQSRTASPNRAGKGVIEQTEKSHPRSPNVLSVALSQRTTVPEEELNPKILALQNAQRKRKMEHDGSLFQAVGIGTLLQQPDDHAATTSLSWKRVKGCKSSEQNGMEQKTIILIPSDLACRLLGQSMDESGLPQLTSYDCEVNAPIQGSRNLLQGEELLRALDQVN

Cc1cc(C)cc(C)c1
inactive: all assays above

N#Cc1cccnc1
inactive: all assays above

CC(C)O.CC(C)O.OCCN(CCO)CCO.OCCN(CCO)CCO.[Ti]
inactive: all assays above

Clc1cccc(Cl)c1Cl
not listed: [12]
inactive: all other assays above

COc1ccccc1N
inactive: all assays above

CC(C)(C)c1ccccc1O
inactive: all assays above

Clc1cccc(Cl)c1
inactive: all assays above
